From the supplement of paper PMC6555819

Legend:
Assay in all cases: PBM binding z-score (relative to random genomic background probes); higher = stronger binding; sequences stand for … in GC…GCGATTGACAGCGTAGAATGAAGG
[1] = system: PPARg:RXRa DBDmut IVT, anti-RXR (DBD mutation: RXRa K156A/R161A, NR concentration 270 nM, RXRa partner concentration 90 nM)
How it was run: (§1)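 Binding z-scores were set against random background probes. The data came from custom Agilent 4×180K protein-binding microarrays carrying double-stranded probes with 34-nt variable regions, incubated 1 h with ligand-free nuclear receptor dimers. Partner-specific antibodies detected binding, and scanned fluorescence was regression-normalized.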

[2] = system: PPARg:RXRa IVT, anti-PPARg (NR concentration 270 nM, RXRa partner concentration 90 nM)
How it was run: as §1

[3] = system: PPARg DBDmut:RXRa IVT, anti-PPARg (DBD mutation: PPARg1 K132A/R137A, NR concentration 270 nM, RXRa partner concentration 90 nM)
How it was run: as §1

[4] = system: PPARg DBDmut IVT, anti-PPARg (DBD mutation: PPARg1 K132A/R137A, NR concentration 270 nM)
How it was run: as §1

[5] = system: PPARg homodimer (NR concentration 180 nM)
How it was run: as §1

[6] = system: PXR:RXRa (NR concentration 270 nM, RXRa partner concentration 90 nM)
How it was run: as §1

[7] = system: PXR homodimer (NR concentration 270 nM)
How it was run: as §1

[8] = system: RARa:RXR (NR concentration 270 nM, RXRa partner concentration 90 nM)
How it was run: as §1

[9] = system: RARa homodimer (NR concentration 270 nM)
How it was run: as §1

[10] = system: RARb:RXRa (NR concentration 270 nM, RXRa partner concentration 90 nM)
How it was run: as §1

Sequence | PBM binding z-score [1] | PBM binding z-score [2] | PBM binding z-score [3] | PBM binding z-score [4] | PBM binding z-score [5] | PBM binding z-score [6] | PBM binding z-score [7] | PBM binding z-score [8] | PBM binding z-score [9] | PBM binding z-score [10]
ATCTCTAGGTAACAAGTTCAGTGAAAGAGAGGAC | 3.46 | 3.2 | 1.03 | 1.64 | 1.58 | 1.71 | 2.41 | 0.933 | 1.19 | 1.85
CCTTACGAGTCACGAGGTTATAGCACGACGAGCG | 0.274 | 0.318 | 0.557 | 0.13 | 1.26 | 1.25 | 0.811 | 1.79 | 1.56 | 0.971
TCCCGGAGGACACGAAAGGTCAGAGCTCGACATC | 1.58 | 1.17 | -0.696 | -0.402 | 2.86 | 3.87 | 0.5 | 4.24 | 1.11 | 4.25
AATACAGGGTCATCGTAGGCCAGCGTACGCACAG | 2.7 | 4.3 | 1.13 | 2.04 | 1.67 | 4.77 | 0.406 | 4.77 | 0.478 | 4.55
AATACAAGGTCACTAGGCCAGAGTAGGTACGAAT | 4.85 | 6.56 | 2.9 | 1.98 | 3.01 | 3.63 | 0.919 | 4.05 | 1.19 | 5.31
TGTTGTAGATCAATAGAGGTTAAGAAAGTGCGCT | -0.0957 | 0.893 | 1.29 | 1.09 | 1.38 | 3.29 | 0.289 | 1.76 | 1.61 | 1.01
ATCGAAAGGTCGAAGGGGAGTATACCCACCCGAA | -0.023 | 1.38 | 1.29 | 0.309 | 1.15 | 2.21 | 0.32 | 2.79 | 0.273 | 3.73
AGAATGAGGGTAAGATCAGGGAAACAGAATACAT | 2.28 | 1.71 | 1.14 | 0.818 | 0.587 | 0.216 | 0.539 | 0.611 | 1.07 | 0.741
CGTCAGAGTTCAAGGTAACGTAACAGAAAGCAGC | 0.546 | 0.936 | -0.0239 | 0.226 | 2.34 | 4.5 | 2.86 | 3.31 | 0.785 | 4.36
ATATCTAGGTAACCAAGTTCAGTGAATGCCGAAC | 6.87 | 6.81 | 1.28 | 1.43 | 1.06 | 2.01 | 1.85 | 0.933 | 0.953 | 1.39
GAAGACAGGTGAAACGCAGGTAACTCAGGGTGGC | 0.674 | 1.15 | 0.0757 | -0.907 | -0.0582 | -0.0972 | -0.579 | 0.542 | -0.418 | 0.745
TCGAGTAGGTTACCAATGGAGCATTCAGCTTTCT | 3.08 | 2.37 | -0.0505 | -0.361 | -0.556 | -0.0122 | -0.741 | -0.35 | -0.787 | 0.629
GCTGCTACGTCAGGTTGGTCAGCTAACGGGTACG | -0.264 | -0.651 | -0.712 | -1.19 | -0.583 | -0.691 | -0.732 | -0.51 | -1.16 | -0.154
AGAATGATGTTACCAAAGATCAGGGAAACGCTTG | -0.0632 | 0.0152 | 0.508 | 0.116 | -0.153 | -0.39 | -0.411 | 0.018 | 0.147 | -0.129
ATCTTTAGGTAAAGATAGTTCAGTGAATGCAAAT | 0.996 | 0.866 | 1.02 | 1.16 | 0.255 | 1.01 | 0.329 | 0.518 | 1.15 | 0.913
TTACCAAGGTGCGCTGAGGTCGTTGATCCAACTC | -0.264 | 0.111 | -0.817 | -0.343 | -0.175 | 2.58 | 1.74 | 1.4 | -0.803 | 0.681
ATACCAAGGCGATCGTGAGGTCGTTGATACTAAC | -0.138 | -0.0368 | -0.877 | -0.313 | -0.138 | 1.3 | 0.728 | 1.12 | 0.128 | 0.341
CCTTACGTGTCACTGACAGGTTATAGCATTTGGA | 2.18 | 1.32 | 0.83 | 1.13 | 1.53 | 0.903 | 0.611 | 1.21 | 1.67 | 1.19
AGAATGAGGTTATACGTAGATCAGGGACGAAAGT | 3.78 | 2.16 | 1.14 | 1.42 | 0.4 | 1.12 | 0.405 | 1.49 | 0.392 | 1.42
TCGAGTAGGTTAGTCGGGACATTCAGCCAACATA | 1.85 | 1.48 | -0.367 | -1.31 | -0.431 | -0.161 | -0.242 | 0.166 | -0.452 | 0.165
GATACAGGGTCAAGGCCAGAGAACGCGTATTGAT | 2.63 | 3.9 | 1.58 | -0.524 | 2.6 | 3.71 | 0.476 | 4.41 | 1.07 | 4.49
CCTAGTTGGTCAGGAGCTCACACACCGGATATGA | 0.512 | 0.377 | 0.181 | -0.1 | 0.317 | -0.386 | -0.151 | -0.201 | 0.575 | 0.469
TAACCAAGGTGAAGGTCGTTGATCCCTCTGTAGA | 1.46 | 2.78 | -0.196 | -0.741 | 0.785 | 1.48 | 0.489 | 1.92 | -0.478 | 2.12
CCTTACGGCTCACTGACAGGTTATAGCATTTGGA | 0.701 | -0.612 | 0.0543 | -0.0527 | 0.157 | 0.158 | 0.192 | 0.669 | 0.331 | 0.0996

Sequence | PBM binding z-score [1] | PBM binding z-score [2] | PBM binding z-score [3] | PBM binding z-score [4] | PBM binding z-score [5] | PBM binding z-score [6] | PBM binding z-score [7] | PBM binding z-score [8] | PBM binding z-score [9] | PBM binding z-score [10]
CCTCGGACGACAGAAGGTCAGAGCTGTCCGCTTT | -0.0338 | -0.307 | -1.28 | -2.04 | 1.12 | 1.35 | -0.144 | 2.01 | -0.163 | 2.67
TCTATTAGTTTAAGGGCAACCGACGAGTCCGTTT | 2.37 | 0.624 | 0.439 | 1.5 | 1.46 | 1.39 | 1.67 | 1.39 | 1.3 | 2.22
TCATATAGGGAAACAGGTGAAAGTCCGTAAGTTA | 3.73 | 2.71 | 0.703 | 0.846 | 1.02 | 0.713 | 0.608 | 0.541 | 1.28 | 0.516
CCTAGTTGGTCAGGAGGTCACACTCCGGATATGA | 2.49 | 3.68 | 0.158 | 0.204 | 4.17 | 4.23 | 1.2 | 4.82 | 1.53 | 3.72
TCAATTAGTTGAAGGGCAACCGACGAGTCCGTTT | 1.84 | 0.225 | -0.0622 | 0.241 | -0.0858 | 0.533 | 0.791 | 0.357 | -0.199 | 1.54
CCGACTGGGGCATAAGGTTGCCATAAGCCAGCCC | 2.51 | 2.07 | -0.622 | -1.53 | -0.22 | -0.532 | -0.499 | 0.0769 | -0.329 | 0.569
TCAGACAGGTGAAGGTAACTCACGTACGCAGTCG | 2.67 | 1.17 | 0.022 | -0.274 | 0.847 | 0.479 | -0.00874 | 0.651 | 0.536 | 1.07
TCGAGTAGGATAGTCGGGGCATTCAGCCAACATA | 0.456 | -0.749 | -1.74 | -1.22 | -0.949 | -0.303 | -0.615 | -0.363 | -0.838 | -0.448
TTACCAAGGTGAGCTGAGGTCGTTTATCCAACTC | 0.956 | 1.9 | -0.2 | -0.389 | -0.278 | 4.87 | 0.621 | 1.58 | -1.08 | 1.53
AGAATGAGGTTACCAAAGAACAGGGAAACGCTTG | 3.61 | 3.21 | 0.635 | 0.163 | 0.531 | 1.06 | 0.0622 | 1.64 | 0.0488 | 2.11
CGTCCAAGGTCAGCAGGTCAGGGAAAGCGACGTG | 3.07 | 3.53 | -0.625 | -0.856 | 4.09 | 3.83 | 0.492 | 5.33 | 1.3 | 5.27
CGTCCAAGGCCAAGGTCAGTGAAAGAGACTCGAA | 0.486 | 0.991 | -1.04 | -1.54 | 1.05 | 1.53 | 0.261 | 2.04 | 0.342 | 3.58
GGAACGAGGGCAAGTTGATACCAGAGTTTGATGG | 3.63 | 3.07 | -0.214 | -0.247 | 0.551 | 0.835 | 0.927 | 0.537 | 0.0477 | 2.45
GGAACGAGGGCAAAGTTGCTAGCATCTGTCGACG | 3.98 | 3.83 | 0.283 | 0.105 | 0.354 | 0.708 | -0.31 | 0.566 | -1.12 | 2.38
CCGACTGGGCCAAGGTCATTGATCAGTCAAAGCA | 2.08 | 2.75 | -1.14 | -0.87 | 2.42 | 3.48 | 0.921 | 3.76 | 0.257 | 3.26
TCTTGTAGATCAAACAGGTTAAGAAAGCCTGAGT | 1.7 | 0.783 | 1.28 | 0.534 | -0.369 | 0.754 | 0.338 | 0.849 | 0.0835 | 0.288
CTCGAAAGCTCGGTTGAGGTGAGTATACGGATAA | -0.672 | -0.193 | -0.22 | -0.607 | -0.84 | -0.305 | -0.679 | 0.034 | -0.648 | -0.166
GCTATCAGTTGAAAGGGCAACCGAATGATTCTCG | 0.18 | 0.3 | -0.111 | -0.549 | 0.562 | 0.584 | -0.393 | 1.25 | -0.381 | 2.07
CAAACTATGTCAAGGTCAAAGTCGGTTTGTGCCA | 5.27 | 4.71 | 0.328 | 0.339 | 2.4 | 5 | 3.33 | 4.46 | 1.69 | 4.25
ACTATTAGTTGACATAGGGCAACCGATACGACGC | 0.444 | 0.742 | 1.27 | 1.22 | 0.811 | 0.547 | 0.504 | 0.635 | 0.879 | 1.19
CAAACTAGGTCAAGACGTCAAAGTCCGCTTCCCG | 7.92 | 8.15 | 1.87 | 1.07 | 1.86 | 1.24 | -0.0732 | 2.5 | 0.685 | 3.97
AGAATGAGGTTACCAAAGATCAGGGGAACGCTTG | 3.68 | 3.55 | 0.871 | 0.161 | 0.699 | 1.59 | -0.0783 | 2.04 | 0.232 | 2.18
AGTCAAAGTTCACTAGGTAACGCAAGATTCAGCT | 3.01 | 4.84 | 0.915 | 1.01 | 2.5 | 3.77 | 2.6 | 3.32 | 1.39 | 4.93
ACAGACAGGTGAGTGAAGGTAGCTCAGCTGGACG | 0.722 | 0.62 | -0.147 | -1.08 | -0.296 | -0.618 | -0.525 | -0.193 | -0.484 | 0.202
